SMARCA2 activ = increases SMARCA2 function in MMTV reporter cells. MG213 cells, MMTV-luciferase reporter, dexamethasone, overnight. activation, % at 9.1 µM. 370,000 compounds, 1% hits; in the data active means activation above about 7.8%
hcDAF-12 act = activators of H. contortus DAF-12 nuclear receptor | HEK293 hcDAF-12 lit1-tk-luc reporter, luminescence; 0% DMSO, 100% Δ7-dafachronic acid | activation, % at 6.8 µM | 370,000 compounds, 1.4% hits | AID 652067;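 active means activation above the mean of all tested compounds plus 3 SD, cut at about 5.5% in these data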
hgDAF-12 ag = activates the H. glycines DAF-12 receptor ligand-binding domain. HEK293 GAL4-hgDAF12 UAS-luciferase reporter, agonist luminescence; normalized to butyrate control. activation, % at 6.8 µM. 370,000 compounds, 1.8% hits;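 active means activation above a cutoff set at the mean of all screened compounds plus 3 SD, cut at about 10% in these data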
DAX1 inh-1 = inhibitors of human orphan nuclear receptor DAX1 (NR0B1); P51843; inhibition, % at 6.75 µM; HEK293 Gal4-DAX1 luciferase reporter, luminescence; 340,000 compounds, 0.99% hits;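 active means inhibition above the mean over all tested compounds plus 3 SD, cut at about 4.2% in these data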;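 further: inhibition shows as a rise in luminescence from relieved DAX1 repression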
Target sequence (P51843 207-470 limits assumed): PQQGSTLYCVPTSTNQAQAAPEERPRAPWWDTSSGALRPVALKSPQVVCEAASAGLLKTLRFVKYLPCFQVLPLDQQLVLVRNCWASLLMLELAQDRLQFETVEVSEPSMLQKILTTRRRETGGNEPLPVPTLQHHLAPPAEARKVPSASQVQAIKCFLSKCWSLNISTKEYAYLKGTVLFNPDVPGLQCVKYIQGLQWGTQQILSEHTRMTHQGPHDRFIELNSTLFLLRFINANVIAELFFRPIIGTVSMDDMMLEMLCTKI
DAX1 inh-2 = blocks DAX1 repression of SF-1 activated StAR promoter. AID 652010. HEK293T StAR-luciferase reporter, SF-1/DAX-1 repression relief. 370,000 compounds, 1.1% hits. inhibition, % at 6.8 µM;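 active means inhibition above the mean over all tested compounds plus 3 SD, cut at about 3.6% in these data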;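 further: higher inhibition means more luminescence from relief of DAX-1 repression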
ssDAF-12 act = S. stercoralis DAF-12 activation, primary screen. HEK293 ssDAF-12/GRIP1 lit1-tk-luc reporter, luminescence; % of 3 µM dafachronic acid response. activation, % at 6.8 µM. 370,000 compounds, 1% hits. AID 652126;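 active means activation above the mean over all tested compounds plus 3 SD, cut at about 0.9% in these data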
A number is an active result; . = inactive; / = no result given. Hits are enriched below; roughly 4.8% of the tested compounds scored in any of these assays.

SMILES	SMARCA2 activ	hcDAF-12 act	hgDAF-12 ag	DAX1 inh-1	DAX1 inh-2	ssDAF-12 act
CC12CCC3c4ccc(OCCCO)c([N+](=O)[O-])c4CCC3C1CCC2=O (stereo unspecified)	.	.	.	/	.	.
CN(C)c1ccc(-c2ccccc2)nn1	.	.	.	.	3.8	.
CNCC(O)Cn1c2c(c3ccccc31)CCCC2 (stereo unspecified)	.	.	.	.	.	6.8
COc1ccc(C2N3CC4(C)CN2CC(C)(C3)C4=O)cc1OC (stereo unspecified)	.	.	.	5.2	.	.
Cc1ccc(CNC(=O)COC(=O)c2ccc(Br)cc2)cc1	.	.	.	.	.	.
O=C(N/N=C/c1cc(Cl)ccc1O)c1ccccc1Br	.	.	.	.	.	1.5
Cc1ccc(S(=O)(=O)N2CCC(C(=O)Nc3cccnc3)CC2)cc1	.	.	.	5.4	.	.
c1ccc2cc(Cn3ccc4ccc(-c5ccc6cc[nH]c6c5)cc43)ccc2c1	.	.	.	/	.	1.2
CN(Cc1nccn1C)C(=O)c1ccc2nc(Cc3ccccc3F)oc2c1	.	.	13	.	.	.
C=CCN1C(=O)[C@H](CC(=O)NCc2cccs2)[C@@]2(C(=O)OCC)CCCC=C12	.	.	.	/	.	.
CC(C)C[C@H](NC(=O)c1ccc(Cl)cc1Cl)C(=O)N1CCC[C@H]1C(=O)NCc1ccccc1	.	.	.	/	.	.
N#CC1C(C#N)N2CCCN2C1c1ccc(Cl)cc1 (stereo unspecified)	.	5.8	.	.	.	.
O=S(=O)(c1ccccc1)N(Cc1ccccn1)Cc1ccccn1	.	.	.	.	.	.
Cc1c(NCc2nc3ccccc3[nH]2)c(=O)n(-c2ccccc2)n1C	7.8	.	.	.	.	.
Cc1cc(N2CCN(C(=O)OC(C)(C)C)C[C@@H]2C)ccc1N1CCN(Cc2ccccc2)[C@@H](C)C1	.	.	.	/	.	.
Cc1cccc(N=C2NC(=O)/C(=C/c3cccnc3)S2)c1	.	.	.	.	.	.
O=C(CSc1nnc(-c2ccc(O)cc2)o1)N1CCOCC1	.	.	.	.	.	.
COCC(C)N=C1NN=C(c2c[nH]c3ccccc23)CS1 (stereo unspecified)	.	6.2	.	.	.	.
Nc1nc(-c2ccc(F)cc2)cs1	.	.	.	.	.	.
Nc1nnc(/C=C/c2ccccc2)s1	.	5.8	.	.	.	.
Nc1ccc(Oc2cc(N)cc(Oc3ccccc3)c2)cc1	.	.	.	4.6	.	.
Nc1ccc(S(N)(=O)=O)cc1N	.	.	12.6	7.3	.	.
O=C(NN=Cc1ccc(-c2ccccc2)cc1)c1cc(-c2ccc(Cl)cc2)n[nH]1	.	.	.	/	.	.
C/C(=N\OC(=O)Nc1ccccc1)c1ccc(C)cc1	.	.	.	5.9	.	.
COC(=O)c1cn[nH]c1NC(=S)Nc1ccc(C)cc1Cl	.	.	.	.	4.2	.
SMILES	SMARCA2 activ	hcDAF-12 act	hgDAF-12 ag	DAX1 inh-1	DAX1 inh-2	ssDAF-12 act
CC(C)(C)SCCNC(=O)/C=C/c1ccc(F)cc1	.	.	.	.	.	1.4
CC(C)(C)c1ccc(C(=O)Nc2cc(Cl)c(F)cc2C(=O)O)cc1	/	.	.	/	/	.
Cc1nc(N)[nH]c(=O)c1CCCNc1ccc(CCC2(CCl)OCCO2)cc1	.	.	12.8	.	.	.
C=CCNc1oc(/C=C/c2ccccc2)nc1C#N	.	.	.	.	3.9	0.9
Cc1ccc2c(c1)c1c(n2CC(O)CNC(C)(C)C)CCCC1 (stereo unspecified)	.	.	.	.	.	.
COc1cc2c(OC(C)=O)c3c(c(-c4ccc5c(c4)OCO5)c2cc1OC)C(=O)OC3	.	.	.	.	.	.
COc1cccc(C2=NNC(=NCc3ccccc3)SC2)c1	.	.	13.1	.	.	.
CCOc1c2ccc(C(=O)NCCc3cccs3)cc2nn1CC	.	.	11.9	.	.	.
Cn1cnnc1SCC(=O)NCc1ccccc1	.	.	11.6	.	.	.
Cc1cccc(C(=O)Nc2nc3ncccn3c2-c2ccc(F)cc2)c1	.	.	.	/	.	.
